Hits are enriched below; roughly 0.55% of the tested compounds scored in any of these assays.
TRPV1 potentiator: enhances activation of the human vanilloid receptor TRPV1; 0.02% of 320,000 active; TRPV1-expressing cells, Fluo-8 calcium influx, capsaicin EC20 potentiation; potentiation, % at 8.33 µM; in the data active = potentiation above about 80%; inconclusive = between about 30% and that limit; note: 0% is about no effect
Target sequence (Q8NER1 whole entry, looked up): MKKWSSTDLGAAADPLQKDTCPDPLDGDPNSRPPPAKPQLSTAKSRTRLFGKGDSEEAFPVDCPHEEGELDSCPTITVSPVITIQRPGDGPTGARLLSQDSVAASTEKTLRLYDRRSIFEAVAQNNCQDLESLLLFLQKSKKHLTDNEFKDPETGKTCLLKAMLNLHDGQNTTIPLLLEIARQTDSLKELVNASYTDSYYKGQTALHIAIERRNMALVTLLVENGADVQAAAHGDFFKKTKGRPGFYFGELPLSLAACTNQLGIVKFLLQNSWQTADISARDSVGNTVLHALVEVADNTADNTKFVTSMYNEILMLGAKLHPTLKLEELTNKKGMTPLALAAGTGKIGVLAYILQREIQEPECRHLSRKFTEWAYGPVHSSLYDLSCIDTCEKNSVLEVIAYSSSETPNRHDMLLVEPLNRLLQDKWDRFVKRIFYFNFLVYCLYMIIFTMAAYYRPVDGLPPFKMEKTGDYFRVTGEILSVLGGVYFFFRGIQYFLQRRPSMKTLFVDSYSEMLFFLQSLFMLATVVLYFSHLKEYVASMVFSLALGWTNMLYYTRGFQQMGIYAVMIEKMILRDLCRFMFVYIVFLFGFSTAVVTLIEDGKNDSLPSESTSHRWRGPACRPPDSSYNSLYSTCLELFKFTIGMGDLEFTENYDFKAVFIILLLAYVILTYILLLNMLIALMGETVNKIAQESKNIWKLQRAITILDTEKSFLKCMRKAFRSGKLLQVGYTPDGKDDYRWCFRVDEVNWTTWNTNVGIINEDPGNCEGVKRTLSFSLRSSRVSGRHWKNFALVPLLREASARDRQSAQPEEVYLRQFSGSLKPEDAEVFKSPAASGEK
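Fluo-8 calcium influx in TRPV1-expressing cells, kinetic read (ex 480/em 520 nm). Compound added and read 3 min for agonist activity, followed by capsaicin at EC20 final and 2 min further read for enhancement.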
IMPase Li inh: cell-permeable IMPase inhibitors with lithium potentiation. Potency, µM (highest dose often 59.4 µM), for inactives: top-dose activity, negative = IMPase inhibition, hits mostly inhibitors. CHO-M1 cells, IP1 TR-FRET (IP-One), carbachol + lithium. 0.35% of 210,000 active;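 note: IP1 builds up when IMPase is blocked and the TR-FRET signal falls; potency is the fitted concentration of half-maximal effect; plate controls were basal vehicle for no effect and high inhibitor control for full effect; nearly all actives have a fitted effect of over 50% in size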
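CHO cells stably expressing M1 receptor (2000/well) were cultured 16–30 h, then exposed to compounds with a small lithium addition for 30 min at 37C. IP1 was measured by TR-FRET competition; AC50 from Hill fits.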
TRPV1 agonist: human TRPV1 agonism. AID 540275. activation, % at 8.33 µM. TRPV1-expressing cells, Fluo-8 calcium influx, agonist mode. 0.19% of 320,000 active; in the data active = activation above about 80%; inconclusive = between about 30% and that limit; note: 0% is about no effect
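TRPV1-expressing cells were cultured overnight at 35.5C and loaded with Fluo-8 calcium dye for 40 to 90 min at room temperature. After a 10 s baseline, compound was added and calcium influx was read kinetically for 3 min (ex 480/em 520 nm).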
AT treatment: potential ataxia-telangiectasia treatment; 0.19% of 320,000 active; F2112 A-T fibroblasts, KAP-1 phosphorylation AlphaLISA; neocarzinostatin DNA damage 30 min before lysis; AID 485349; Potency, µM (series often up to 57.5 µM), for the others: at the highest dose activation, usual class: activators; note: potency is the fitted concentration of half-maximal effect; % of control where 0% means no effect; nearly all actives have a fitted effect of over 45% in size
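ATM-like activity read as KAP-1 phosphorylation via AlphaLISA donor/acceptor antibody pairs after lysis and 6 hr at 25C. Cells were ATM-null patient fibroblasts (F2112, hTERT), dosed 60 min, then exposed to the DSB inducer NCS for 30 min.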
The depositor's hits bear a star; [ ] = dose if it differs, or a comment. Unless noted, calls come from the whole dose curve; as a rule, active = well fitted curve in the direction sought with a large enough effect; inconclusive = small, poorly fitted or top-dose-only effect, or another doubt; inactive = no such curve, though single readings can be large; an effect the other way counts as inactive or inconclusive.

CCC(Sc1nc(C)cc(=O)[nH]1)C(=O)Nc1nc(-c2ccccc2)cs1 (centres undefined) was read as TRPV1 potentiator -2.6, IMPase Li inh 35.8%[38.3 µM], TRPV1 agonist -0.1 and AT treatment 0.5%.
`C=CC(=O)OCC(CO)(COC(=O)C=C)COC(=O)C=C` gave IMPase Li inh 3.9%.
For O=C(CSC1=NCCN1)c1ccccc1 the results were IMPase Li inh 2.7%.
CCC(C)(C)OC was read as IMPase Li inh 11.9%.
For O=C(O)c1nc(-c2ccccc2)[nH]c1C(=O)O the results were IMPase Li inh -2.9%.
`Cc1ccc(NC(=O)c2ccc3snnc3c2)cc1C` gave TRPV1 potentiator -13.4, TRPV1 agonist inconclusive and AT treatment 4.5%.
For CCCCc1cc2c(cn1)=C(OC(=O)c1ccco1)C(C)(OC(=O)CC)C(=O)C=2 (centres undefined) the results were IMPase Li inh 5.2%.
Screening Cc1c(C(=O)Nc2ccncc2)sc2nc(-c3ccc(F)cc3)cn12 returned TRPV1 potentiator 11.4, IMPase Li inh -101.4%[38.3 µM], TRPV1 agonist inconclusive and AT treatment 4.0%.
Screening Cc1ccc(C(=O)CC(=O)c2ccccc2)cc1 returned TRPV1 potentiator -21.9, TRPV1 agonist 80.7* and AT treatment 10.8%.
Cn1c(=O)c2[nH]c(/N=N\N3CCN(CCO)CC3)nc2n(C)c1=O was read as IMPase Li inh 1.2%.
Screening COCCNC(=O)c1c[nH]c2ccc(S(=O)(=O)N(C)c3ccc(C)c(C)c3)cc2c1=O returned TRPV1 potentiator 28.8, TRPV1 agonist 1.9 and AT treatment 7.08µM*.
O=S(=O)(Nc1ccc(-c2nc3cccnc3s2)cc1)c1ccccc1F was read as TRPV1 potentiator -7.0, TRPV1 agonist 5.2 and AT treatment 15.8µM*.
`COc1ccccc1Oc1c(C)oc2c(CN3CCN(C)CC3)c(O)ccc2c1=O` gave TRPV1 potentiator -0.6, IMPase Li inh -17.8%[38.3 µM], TRPV1 agonist -2.6 and AT treatment 5.2%.
For O=C(C1=NOC(CNc2ncc(C(F)(F)F)cc2Cl)C1)N1CCOCC1 (centres undefined) the results were TRPV1 potentiator -8.6, IMPase Li inh -10.9%, TRPV1 agonist 121.4* and AT treatment 3.0%.
COCCN1C=C(C(=O)OC)C(c2ccc(Cl)cc2)C(C(=O)OC)=C1 was read as TRPV1 potentiator 1.0, IMPase Li inh 11.6%, TRPV1 agonist -6.2 and AT treatment 27.7%.
Screening CCOC(=O)c1ccc(NC(=O)c2cc3c(s2)CCC3)cc1 returned TRPV1 potentiator -11.9, TRPV1 agonist 106.2* and AT treatment 4.2%.
Screening Cc1ccccc1N1C(=O)c2ccccc2C1O (centres undefined) returned TRPV1 potentiator -1.2, TRPV1 agonist -0.1 and AT treatment 39.8µM*.
Screening O=C(NC1CC1)C1=NOC(CNc2ncc(C(F)(F)F)cc2Cl)C1 (centres undefined) returned TRPV1 potentiator -5.1, IMPase Li inh 1.6%[38.3 µM] and TRPV1 agonist 80.0*.
Screening CC#CCN1c2ccccc2[C@]23C[C@@H](C(=O)OC)N(C(=O)COCc4ccccc4)C2=NC(C(=O)OC)=C(C(=O)OC)[C@H]13 returned IMPase Li inh 5.9%.
CS[C@]12C(=O)C[C@]3(C)[C@@H](CC[C@@]3(O)C(=O)CO)[C@@H]1CCC1=CC(=O)CC[C@]12C was read as IMPase Li inh 2.9%.
N#Cc1c(N)nc(SCC(=O)NC2CCCCC2)c(C#N)c1-c1ccc(Cl)cc1 was read as TRPV1 potentiator 8.7, IMPase Li inh 15.8µM*, TRPV1 agonist -1.7 and AT treatment 2.0%.
`Cc1cc(C)nc(NS(=O)(=O)c2ccc(NC(=O)CSc3nc(-c4ccccc4)c(C#N)c(=O)[nH]3)cc2)n1` gave TRPV1 potentiator -54.7, IMPase Li inh 11.2µM*, TRPV1 agonist 0.5 and AT treatment 0.7%.
Screening N#Cc1c(-c2ccccc2)nc(SCC(=O)Nc2nnc(C(F)(F)F)s2)[nH]c1=O returned TRPV1 potentiator 5.3, IMPase Li inh 11.2µM*, TRPV1 agonist 0.5 and AT treatment -3.4%.
Cc1c(Cl)ccc2sc(NC(=O)c3ccco3)nc12 was read as TRPV1 potentiator 10.6, TRPV1 agonist 89.5* and AT treatment inconclusive.
COc1ccc(CC(=O)Nc2cccc(SC)c2)cc1OC was read as TRPV1 potentiator -8.1, IMPase Li inh -2.1%, TRPV1 agonist 101.3* and AT treatment 4.1%.
Screening C[C@@H]1CCCN(CP(=O)(c2ccccc2)c2ccccc2)C1 returned IMPase Li inh -5.5%.
For CC1=C/C(=C\C=C(C#N)C#N)N(C)c2ccccc21 the results were TRPV1 potentiator 0.0, TRPV1 agonist 12.2 and AT treatment 12.6µM*.
For COc1cccc([C@@H]2Oc3ccc(Br)cc3[C@H](O)[C@H]2O)c1 the results were IMPase Li inh -5.0%.
CC(N)CN (centres undefined) was read as IMPase Li inh 23.1%.
O=C(O)c1ccc(Nc2c3ccccc3nc3ccccc23)cc1 was read as TRPV1 potentiator -23.0, TRPV1 agonist 2.3 and AT treatment 28.2µM*.
O=C(Nc1ccc(F)cc1)c1ccc(COc2ccccc2)cc1 was read as TRPV1 potentiator 4.6, IMPase Li inh 12.6µM*, TRPV1 agonist 5.7 and AT treatment 6.3%.
`N#Cc1c(-c2ccccc2)nc(SCC(=O)Nc2ccc(OC(F)(F)Cl)cc2)[nH]c1=O` gave TRPV1 potentiator 15.4, TRPV1 agonist -4.6 and AT treatment 10.0%.
Cc1ccc(NC(=S)Nc2cccc3cnccc23)cc1 was read as TRPV1 potentiator -10.0, IMPase Li inh -1.7%, TRPV1 agonist 0.7 and AT treatment -0.9%.
CC(C)CN(CC(C)C)C(=O)c1cc2c(=O)n3ccccc3nc2s1 was read as TRPV1 potentiator -1.7, TRPV1 agonist inconclusive and AT treatment 12.6µM*.
`CCCOc1ccc(C2C(C(=O)c3ccc(C)o3)=C(O)C(=O)N2Cc2cccnc2)cc1` (centres undefined) gave TRPV1 potentiator 1.1, IMPase Li inh 10µM*, TRPV1 agonist -3.4 and AT treatment 5.6%.
`CN(C)CCNS(=O)(=O)N(C)C` gave IMPase Li inh -5.5%.
Screening O=C(Nc1ccccc1N1CCCCC1)c1ccccc1F returned TRPV1 potentiator 8.8, IMPase Li inh 24.1%[38.3 µM], TRPV1 agonist -2.1 and AT treatment 28.2µM*.
`COc1ccc(NC(=O)c2sc3nc(-c4ccc(OC)cc4)cc(C(F)(F)F)c3c2N)cc1` gave TRPV1 potentiator 12.6 and TRPV1 agonist -4.0.
`N#Cc1c(-c2ccco2)nc(SCc2ccc(F)cc2)[nH]c1=O` gave TRPV1 potentiator 6.8, IMPase Li inh 12.6µM*, TRPV1 agonist -1.0 and AT treatment 6.2%.
`COCCn1c(SCC(=O)Nc2ccc(NC(=O)c3ccco3)c(OC)c2)nc2ccccc2c1=O` gave TRPV1 potentiator 1.0, IMPase Li inh 4.8%[38.3 µM], TRPV1 agonist -2.5 and AT treatment 2.6%.
`CCOC(=O)C1=C(C)NC(C)=C(C(=O)OC)[C@@H]1c1cccc(Cl)c1Cl` gave IMPase Li inh -2.5%.

Source: PubChem BioAssay (National Center for Advancing Translational Sciences (NCATS))
